Measurements taken from PubChem BioAssay (NCI).
The panel holds about 79,000 compounds, 15% with a hit somewhere; the sample as a whole holds those more often. A number with no mark means an inactive call. Calls of active or inactive are those of the source. Rule as the data show it: active = growth inhibition above about 70%; inactive = the rest.

Key:
[1] = NCI Yeast Anticancer Drug Screen. Data for the rad52 strain (AID 147);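 also: 0% = growth of vehicle-treated control cultures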; conditions: S. cerevisiae rad52 mutant growth inhibition, stronger effect = higher value
In short: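 Compounds are applied to a genetically defined yeast strain lacking normal DNA damage repair, and inhibition of growth is expressed relative to cultures given vehicle only.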

[2] = NCI Yeast Anticancer Drug Screen. Data for the wt1 strain (AID 149);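 also: 0% = growth of vehicle-treated wt1 cultures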; conditions: S. cerevisiae wt1 strain (SPY 50644) growth inhibition, stronger effect = higher value
In short: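 Compounds are added to wt1 yeast cultures. Growth is then measured. Inhibition is expressed relative to vehicle-treated controls.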

[3] = NCI Yeast Anticancer Drug Screen. Data for the rad50EPP+ strain (AID 151);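 also: 0% = growth of vehicle-treated control cultures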; conditions: S. cerevisiae rad50 mutant strain, stronger effect = higher value
In short: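 Compounds were applied to the rad50EPP+ yeast strain, which bears a defined DNA repair alteration, and growth inhibition was determined relative to vehicle-treated cultures.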

[4] = NCI Yeast Anticancer Drug Screen. Data for the mgt1 strain (AID 153); conditions: S. cerevisiae mgt1 mutant growth inhibition, stronger effect = higher value
In short: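 Strain: mgt1 yeast, one of a set carrying defined DNA damage repair or cell cycle control alterations. Compound-treated growth compared with vehicle.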

[5] = NCI Yeast Anticancer Drug Screen. Data for the rad50 strain (AID 155);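 also: 0% = growth of vehicle-only cultures of the same strain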; conditions: S. cerevisiae rad50 strain growth inhibition, stronger effect = higher value
In short: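 Inhibition values express reduced yeast growth in compound-treated cultures relative to vehicle-treated controls.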

[6] = NCI Yeast Anticancer Drug Screen. Data for the mec2-1 strain (AID 157); conditions: S. cerevisiae mec2-1 strain, stronger effect = higher value
In short: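 Strain: mec2-1 (DNA repair/cell cycle alteration). Compound exposure, then growth measured; inhibition expressed relative to vehicle.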

[7] = NCI Yeast Anticancer Drug Screen. Data for the rad14 strain (AID 159);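 also: 0% = growth of vehicle-treated control cultures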; conditions: S. cerevisiae rad14 strain growth inhibition, stronger effect = higher value
In short: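 A mutant yeast strain defective in DNA damage repair is treated with compound; inhibition of its growth is scored against untreated, vehicle-exposed cultures.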

[8] = NCI Yeast Anticancer Drug Screen. Data for the sgs1 mgt1 strain (AID 161);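 also: 0% = growth of cultures given vehicle only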; conditions: S. cerevisiae sgs1 mgt1 strain, stronger effect = higher value
In short: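 Genetically altered yeast, compound exposure, growth inhibition relative to vehicle.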

[9] = NCI Yeast Anticancer Drug Screen. Data for the cln2 rad14 strain (AID 165);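 also: 0% = growth equal to vehicle treated cultures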; conditions: S. cerevisiae cln2 rad14 strain, stronger effect = higher value
In short: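 Compounds are applied to the cln2 rad14 yeast strain, and growth is then compared with that of vehicle-treated cultures to give inhibition.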

[10] = NCI Yeast Anticancer Drug Screen. Data for the bub3 strain (AID 167); conditions: S. cerevisiae bub3 mutant strain, stronger effect = higher value
In short: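 Steps: expose the mutant yeast strain to compound; grow alongside vehicle-treated cultures; measure growth; express inhibition against the vehicle cultures.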

[11] = NCI Yeast Anticancer Drug Screen. Data for the wt2 strain (AID 169);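 also: 0% = growth of vehicle-treated yeast cultures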; conditions: S. cerevisiae wt2 strain growth inhibition, stronger effect = higher value
In short: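 This strain belongs to a panel of yeast strains with defined genetic alterations in DNA damage repair or cell cycle control. Compounds are applied, and growth inhibition is measured against vehicle-treated cultures.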

[12] = NCI Yeast Anticancer Drug Screen. Data for the mlh1 strain (AID 171);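 also: 0% = growth of vehicle-treated control cultures of the same strain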; conditions: S. cerevisiae mlh1 strain growth inhibition, stronger effect = higher value
In short: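 Growth of the mutant yeast strain after compound exposure, expressed as inhibition relative to vehicle-only controls.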

[13] = NCI Yeast Anticancer Drug Screen. Data for the sgs1 strain (AID 173);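 also: 0% = growth of vehicle-only control cultures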; conditions: S. cerevisiae sgs1 mutant, stronger effect = higher value
In short: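 Growth of a yeast strain bearing a defined genetic alteration is measured after compound treatment. Inhibition is expressed relative to vehicle-only controls.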

[14] = NCI Yeast Anticancer Drug Screen. Data for the mlh1 rad18 strain (AID 175); conditions: S. cerevisiae mlh1 rad18 strain growth inhibition, stronger effect = higher value
In short: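 Read-out is yeast growth inhibition, calculated against vehicle-only controls. The compound was applied to a strain engineered with DNA damage repair alterations.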

[15] = NCI Yeast Anticancer Drug Screen. Data for the CLN2oe strain (AID 163);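 also: 0% = growth of vehicle-only control cultures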; conditions: S. cerevisiae CLN2oe strain, stronger effect = higher value
In short: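 Growth of a genetically modified yeast strain is measured after compound exposure and compared with cultures given vehicle alone.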

[16] = NCI Yeast Anticancer Drug Screen. Data for the rad18 strain (AID 177); conditions: S. cerevisiae rad18 mutant growth inhibition, stronger effect = higher value
In short: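 Growth of the mutant yeast strain after compound exposure, normalised to vehicle-only cultures.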

[17] = at 5.0 µM (retest, dose inferred, filed as 0.5)
[18] = at 50.0 µM (retest, dose inferred, filed as 5.0)

COC1=CCC23C(=O)C=CC(=O)C2(C1)C(=O)c1ccccc1C3=O (stereo unspecified)
growth inhibition ([1]; at 1.2 µM): -40% | growth inhibition ([1]; at 3.7 µM): -35% | growth inhibition ([1]; at 11.0 µM): 12% | growth inhibition ([1]; at 33.0 µM): 54% | growth inhibition ([1]; at 100.0 µM): 89% (active) | growth inhibition ([2]; at 1.2 µM): -34% | growth inhibition ([2]; at 3.7 µM): -24% | growth inhibition ([2]; at 11.0 µM): -16% | growth inhibition ([2]; at 33.0 µM): -1% | growth inhibition ([2]; at 100.0 µM): 93% (active) | growth inhibition ([3]; at 1.2 µM): 19% | growth inhibition ([3]; at 3.7 µM): 17% | growth inhibition ([3]; at 11.0 µM): 25% | growth inhibition ([3]; at 33.0 µM): 30% | growth inhibition ([3]; at 100.0 µM): 62% | growth inhibition ([4]; at 1.2 µM): -24% | growth inhibition ([4]; at 3.7 µM): -14% | growth inhibition ([4]; at 11.0 µM): 6% | growth inhibition ([4]; at 33.0 µM): 40% | growth inhibition ([4]; at 100.0 µM): 93% (active) | growth inhibition ([5]; at 1.2 µM): -27% | growth inhibition ([5]; at 3.7 µM): -47% | growth inhibition [5, 17]: 19% | growth inhibition ([5]; at 11.0 µM): 12% | growth inhibition ([5]; at 33.0 µM): 52% | growth inhibition [5, 18]: 72% (active) | growth inhibition ([5]; at 50.0 µM): 65.8% | growth inhibition ([5]; at 100.0 µM): 87% (active) | growth inhibition ([6]; at 1.2 µM): 8% | growth inhibition ([6]; at 3.7 µM): -4% | growth inhibition [6, 17]: 20% | growth inhibition ([6]; at 11.0 µM): -11% | growth inhibition ([6]; at 33.0 µM): 34% | growth inhibition [6, 18]: 88% (active) | growth inhibition ([6]; at 50.0 µM): 55.5% | growth inhibition ([6]; at 100.0 µM): 91% (active) | growth inhibition ([7]; at 1.2 µM): -24% | growth inhibition ([7]; at 3.7 µM): 2% | growth inhibition ([7]; at 11.0 µM): 1% | growth inhibition ([7]; at 33.0 µM): 50% | growth inhibition ([7]; at 100.0 µM): 92% (active) | growth inhibition [8, 17]: -2% | growth inhibition [8, 18]: 76% (active) | growth inhibition ([8]; at 50.0 µM): 74.7% (active) | growth inhibition [9, 17]: 0% | growth inhibition [9, 18]: -49% | growth inhibition ([9]; at 50.0 µM): 36.5% | growth inhibition ([10]; at 1.2 µM): -30% | growth inhibition ([10]; at 3.7 µM): -38% | growth inhibition [10, 17]: 2% | growth inhibition ([10]; at 11.0 µM): -29% | growth inhibition ([10]; at 33.0 µM): 15% | growth inhibition [10, 18]: 78% (active) | growth inhibition ([10]; at 50.0 µM): 74.4% (active) | growth inhibition ([10]; at 100.0 µM): 91% (active) | growth inhibition ([11]; at 1.2 µM): -11% | growth inhibition ([11]; at 3.7 µM): -5% | growth inhibition ([11]; at 11.0 µM): 23% | growth inhibition ([11]; at 33.0 µM): 40% | growth inhibition ([11]; at 100.0 µM): 93% (active) | growth inhibition ([12]; at 1.2 µM): -11% | growth inhibition ([12]; at 3.7 µM): -25% | growth inhibition ([12]; at 11.0 µM): -2% | growth inhibition ([12]; at 33.0 µM): 54% | growth inhibition ([12]; at 100.0 µM): 95% (active) | growth inhibition ([13]; at 1.2 µM): 10% | growth inhibition ([13]; at 3.7 µM): -6% | growth inhibition ([13]; at 11.0 µM): 24% | growth inhibition ([13]; at 33.0 µM): 61% | growth inhibition ([13]; at 100.0 µM): 93% (active) | growth inhibition [14, 17]: 26% | growth inhibition [14, 18]: 84% (active) | growth inhibition ([14]; at 50.0 µM): 68.2%

CC(=O)N1C=Cc2c(c(C)c3c([nH]c4ccccc43)c2C)C1
growth inhibition ([1]; at 1.2 µM): 25% | growth inhibition ([1]; at 3.7 µM): 88% (active) | growth inhibition ([1]; at 11.0 µM): 95% (active) | growth inhibition ([1]; at 33.0 µM): 96% (active) | growth inhibition ([1]; at 100.0 µM): 97% (active) | growth inhibition ([2]; at 1.2 µM): -7% | growth inhibition ([2]; at 3.7 µM): 28% | growth inhibition ([2]; at 11.0 µM): 82% (active) | growth inhibition ([2]; at 33.0 µM): 90% (active) | growth inhibition ([2]; at 100.0 µM): 92% (active) | growth inhibition ([3]; at 1.2 µM): 28% | growth inhibition ([3]; at 3.7 µM): 74% (active) | growth inhibition ([3]; at 11.0 µM): 94% (active) | growth inhibition ([3]; at 33.0 µM): 97% (active) | growth inhibition ([3]; at 100.0 µM): 96% (active) | growth inhibition ([4]; at 1.2 µM): 29% | growth inhibition ([4]; at 3.7 µM): 64% | growth inhibition ([4]; at 11.0 µM): 91% (active) | growth inhibition ([4]; at 33.0 µM): 96% (active) | growth inhibition ([4]; at 100.0 µM): 95% (active) | growth inhibition ([5]; at 1.2 µM): 67% | growth inhibition ([5]; at 3.7 µM): 91% (active) | growth inhibition [5, 17]: 82% (active) | growth inhibition ([5]; at 11.0 µM): 95% (active) | growth inhibition ([5]; at 33.0 µM): 96% (active) | growth inhibition [5, 18]: 91% (active) | growth inhibition ([5]; at 50.0 µM): 87.2% (active) | growth inhibition ([5]; at 100.0 µM): 95% (active) | growth inhibition ([6]; at 1.2 µM): -5% | growth inhibition ([6]; at 3.7 µM): 33% | growth inhibition [6, 17]: 12% | growth inhibition ([6]; at 11.0 µM): 81% (active) | growth inhibition ([6]; at 33.0 µM): 91% (active) | growth inhibition [6, 18]: 84% (active) | growth inhibition ([6]; at 50.0 µM): 87.3% (active) | growth inhibition ([6]; at 100.0 µM): 93% (active) | growth inhibition ([7]; at 1.2 µM): 7% | growth inhibition ([7]; at 3.7 µM): 32% | growth inhibition ([7]; at 11.0 µM): 79% (active) | growth inhibition ([7]; at 33.0 µM): 90% (active) | growth inhibition ([7]; at 100.0 µM): 94% (active) | growth inhibition [8, 17]: 16% | growth inhibition [8, 18]: 91% (active) | growth inhibition ([8]; at 50.0 µM): 88% (active) | growth inhibition ([15]; at 1.2 µM): 31% | growth inhibition ([15]; at 3.7 µM): 52% | growth inhibition ([15]; at 11.0 µM): 91% (active) | growth inhibition ([15]; at 33.0 µM): 95% (active) | growth inhibition ([15]; at 100.0 µM): 95% (active) | growth inhibition [9, 17]: 24% | growth inhibition [9, 18]: 86% (active) | growth inhibition ([9]; at 50.0 µM): 79.8% (active) | growth inhibition ([10]; at 1.2 µM): 16% | growth inhibition ([10]; at 3.7 µM): 52% | growth inhibition [10, 17]: 14% | growth inhibition ([10]; at 11.0 µM): 90% (active) | growth inhibition ([10]; at 33.0 µM): 95% (active) | growth inhibition [10, 18]: 86% (active) | growth inhibition ([10]; at 50.0 µM): 85.3% (active) | growth inhibition ([10]; at 100.0 µM): 96% (active) | growth inhibition ([13]; at 1.2 µM): -7% | growth inhibition ([13]; at 3.7 µM): 32% | growth inhibition ([13]; at 11.0 µM): 86% (active) | growth inhibition ([13]; at 33.0 µM): 95% (active) | growth inhibition ([13]; at 100.0 µM): 95% (active) | growth inhibition [14, 17]: 44% | growth inhibition [14, 18]: 95% (active) | growth inhibition ([14]; at 50.0 µM): 88.8% (active) | growth inhibition ([16]; at 1.2 µM): 23% | growth inhibition ([16]; at 3.7 µM): 44% | growth inhibition ([16]; at 11.0 µM): 91% (active) | growth inhibition ([16]; at 33.0 µM): 96% (active) | growth inhibition ([16]; at 100.0 µM): 96% (active)
